# The supplement of paper PMC10849652
# The full data set covers some 8,800 targets. This sample favours those with a hit. About 0.5% of all pairs of compound and target were hits. Values without a mark were called inactive.
# Columns and labels:
# Assay in all cases: log2 fold change, soluble protein after heating vs DMSO (PISA); higher = thermal stabilisation; K562 lysate, 10 uM; active = over 0.2 and 3.5 SD of the protein, either way, in both replicates (recomputed)
# [1] = compound: CN1CC[C@H](c2c(O)cc(O)c3c(=O)cc(-c4ccccc4Cl)oc23)[C@H](O)C1 [alvocidib]
# Method in brief: (§1)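 Log-two fold change in thermal stability relative to solvent controls is reported from duplicates. For each sample, crude K562 extract from dounce-homogenised pellets in PBS pH 7.4 with 1 mM MgCl2, at 1 mg/mL protein, was treated with 10 μM compound for 30 min. Aliquots heated for 3 min across 48°C-58°C were pooled, brought to 0.5% NP-40 at 4°C and cleared at 21,000xg for 90 min. The supernatant was quantified by TMTpro 16plex LC-MS/MS with channel sums equalised.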
# [2] = compound: CN1CCc2c(c3ccccc3n2Cc2ccc(C(=O)NO)cc2)C1 [Tubastatin A]
# Method in brief: as §1
# [3] = compound: CNC(=O)C1=CC=CC=C1NC2=NC(=NC=C2Cl)NC3=C(C=C(C=C3)N4CCOCC4)OC
# Method in brief: as §1
# [4] = compound: CNC(=O)c1ccc(Nc2ncc(C(F)(F)F)c(NCc3nccnc3N(C)S(C)(=O)=O)n2)cc1 [defactinib]
# Method in brief: as §1
# [5] = compound: CNc1nc(-c2ccc3c(N)n[nH]c3c2)cc(N2C[C@@H](C(=O)NC3CCCCC3)CC[C@H]2C)n1
# Method in brief: as §1
# [6] = compound: COC(=O)N[C@@H](C)CNc1nccc(-c2cn(C(C)C)nc2-c2cc(Cl)cc(NS(C)(=O)=O)c2F)n1 [encorafenib]
# Method in brief: as §1
# [7] = compound: COC(=O)[C@H](CCSC)NC(=O)C1=C(C=C(C=C1)NC[C@H](CS)N)C2=CC=CC=C2
# Method in brief: as §1
# [8] = compound: COc1cc(Nc2ncc3c(n2)-c2ccc(Cl)cc2C(c2c(F)cccc2OC)=NC3)ccc1C(=O)O [alisertib]
# Method in brief: as §1
# [9] = compound: COc1cc2ncnc(Nc3ccc(F)c(Cl)c3)c2cc1OCCCN1CCOCC1 [gefitinib]
# Method in brief: as §1
# [10] = compound: COc1cc2nc(-c3cc(F)ccc3O)nc(N[C@@H]3CNC[C@H]3C(C)(C)O)c2cc1OC
# Method in brief: as §1
# Chain of UniProt Q9UBF8 (Q9UBF8 whole entry, looked up): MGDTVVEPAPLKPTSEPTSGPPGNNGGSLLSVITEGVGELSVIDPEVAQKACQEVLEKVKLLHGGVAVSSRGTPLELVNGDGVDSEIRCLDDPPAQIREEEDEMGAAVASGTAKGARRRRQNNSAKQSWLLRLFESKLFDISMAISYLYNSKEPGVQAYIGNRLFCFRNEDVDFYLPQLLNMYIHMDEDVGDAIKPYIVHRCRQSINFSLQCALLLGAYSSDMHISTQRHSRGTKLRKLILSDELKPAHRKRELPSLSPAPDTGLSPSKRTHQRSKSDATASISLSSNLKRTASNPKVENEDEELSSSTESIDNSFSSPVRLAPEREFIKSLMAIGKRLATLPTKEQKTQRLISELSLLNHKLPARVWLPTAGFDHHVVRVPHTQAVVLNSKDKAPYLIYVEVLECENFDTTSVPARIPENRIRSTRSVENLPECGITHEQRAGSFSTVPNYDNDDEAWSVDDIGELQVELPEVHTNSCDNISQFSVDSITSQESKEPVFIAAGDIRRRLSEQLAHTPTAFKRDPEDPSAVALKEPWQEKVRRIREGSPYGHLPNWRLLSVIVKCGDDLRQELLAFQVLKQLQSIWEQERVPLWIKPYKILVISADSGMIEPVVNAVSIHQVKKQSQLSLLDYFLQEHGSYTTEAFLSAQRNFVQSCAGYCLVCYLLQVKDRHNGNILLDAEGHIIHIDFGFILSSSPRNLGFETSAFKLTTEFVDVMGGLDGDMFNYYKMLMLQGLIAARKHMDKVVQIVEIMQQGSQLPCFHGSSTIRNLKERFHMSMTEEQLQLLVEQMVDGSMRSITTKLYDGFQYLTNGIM
# Chain of UniProt P05771 (P05771 whole entry, looked up): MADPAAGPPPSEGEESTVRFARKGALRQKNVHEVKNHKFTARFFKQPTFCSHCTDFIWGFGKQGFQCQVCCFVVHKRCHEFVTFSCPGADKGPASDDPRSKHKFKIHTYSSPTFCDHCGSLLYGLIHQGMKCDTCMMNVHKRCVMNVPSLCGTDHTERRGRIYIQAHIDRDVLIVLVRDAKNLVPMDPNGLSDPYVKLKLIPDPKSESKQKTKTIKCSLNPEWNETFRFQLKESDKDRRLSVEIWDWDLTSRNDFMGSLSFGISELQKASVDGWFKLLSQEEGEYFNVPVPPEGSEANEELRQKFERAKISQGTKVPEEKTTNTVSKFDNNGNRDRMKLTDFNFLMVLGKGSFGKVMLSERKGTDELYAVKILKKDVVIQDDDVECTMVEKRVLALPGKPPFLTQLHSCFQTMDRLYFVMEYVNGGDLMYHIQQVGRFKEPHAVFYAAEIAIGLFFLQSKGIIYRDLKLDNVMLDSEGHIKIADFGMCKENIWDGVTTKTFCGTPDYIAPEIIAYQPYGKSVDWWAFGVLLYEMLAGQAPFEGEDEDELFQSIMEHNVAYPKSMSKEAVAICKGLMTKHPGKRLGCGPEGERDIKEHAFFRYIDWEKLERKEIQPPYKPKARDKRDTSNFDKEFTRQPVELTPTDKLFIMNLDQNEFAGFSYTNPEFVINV
# Chain of UniProt O14744 (O14744 whole entry, looked up): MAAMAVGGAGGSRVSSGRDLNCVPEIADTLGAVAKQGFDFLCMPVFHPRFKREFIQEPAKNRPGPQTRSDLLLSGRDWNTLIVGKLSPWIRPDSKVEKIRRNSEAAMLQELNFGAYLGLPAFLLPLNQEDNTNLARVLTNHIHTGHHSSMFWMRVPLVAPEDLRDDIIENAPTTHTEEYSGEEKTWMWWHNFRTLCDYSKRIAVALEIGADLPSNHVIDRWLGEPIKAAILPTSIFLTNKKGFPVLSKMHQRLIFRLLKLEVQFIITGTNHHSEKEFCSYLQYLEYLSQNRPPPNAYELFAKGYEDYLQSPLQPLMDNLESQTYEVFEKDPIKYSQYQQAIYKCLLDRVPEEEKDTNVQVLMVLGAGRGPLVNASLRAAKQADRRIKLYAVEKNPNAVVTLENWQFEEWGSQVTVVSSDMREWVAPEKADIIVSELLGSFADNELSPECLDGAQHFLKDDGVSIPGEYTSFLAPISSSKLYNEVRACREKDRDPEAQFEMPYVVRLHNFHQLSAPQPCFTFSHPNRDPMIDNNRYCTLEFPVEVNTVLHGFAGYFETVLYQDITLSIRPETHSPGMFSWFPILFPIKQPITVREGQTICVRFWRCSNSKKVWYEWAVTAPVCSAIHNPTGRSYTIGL
# Chain of UniProt Q8TCD6 (Q8TCD6 whole entry, looked up): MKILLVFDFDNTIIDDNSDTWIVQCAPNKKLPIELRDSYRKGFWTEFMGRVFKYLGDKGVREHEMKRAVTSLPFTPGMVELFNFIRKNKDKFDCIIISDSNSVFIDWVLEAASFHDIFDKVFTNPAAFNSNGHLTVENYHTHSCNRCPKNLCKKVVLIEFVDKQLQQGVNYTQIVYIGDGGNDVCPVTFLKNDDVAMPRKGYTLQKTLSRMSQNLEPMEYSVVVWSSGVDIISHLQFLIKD
# Chain of UniProt Q9NR22 (Q9NR22 whole entry, looked up): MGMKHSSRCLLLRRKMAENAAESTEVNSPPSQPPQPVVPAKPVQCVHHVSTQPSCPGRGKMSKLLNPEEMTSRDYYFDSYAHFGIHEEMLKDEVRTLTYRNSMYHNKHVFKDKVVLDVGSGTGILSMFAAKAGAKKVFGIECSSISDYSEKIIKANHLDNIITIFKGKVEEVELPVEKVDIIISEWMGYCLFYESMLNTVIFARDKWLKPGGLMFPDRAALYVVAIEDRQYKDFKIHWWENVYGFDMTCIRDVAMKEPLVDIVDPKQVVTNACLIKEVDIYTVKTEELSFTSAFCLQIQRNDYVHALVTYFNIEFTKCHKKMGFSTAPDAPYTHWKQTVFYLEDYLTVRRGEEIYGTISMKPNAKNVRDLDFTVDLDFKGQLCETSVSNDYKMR
# Chain of UniProt P54277 (P54277 whole entry, looked up): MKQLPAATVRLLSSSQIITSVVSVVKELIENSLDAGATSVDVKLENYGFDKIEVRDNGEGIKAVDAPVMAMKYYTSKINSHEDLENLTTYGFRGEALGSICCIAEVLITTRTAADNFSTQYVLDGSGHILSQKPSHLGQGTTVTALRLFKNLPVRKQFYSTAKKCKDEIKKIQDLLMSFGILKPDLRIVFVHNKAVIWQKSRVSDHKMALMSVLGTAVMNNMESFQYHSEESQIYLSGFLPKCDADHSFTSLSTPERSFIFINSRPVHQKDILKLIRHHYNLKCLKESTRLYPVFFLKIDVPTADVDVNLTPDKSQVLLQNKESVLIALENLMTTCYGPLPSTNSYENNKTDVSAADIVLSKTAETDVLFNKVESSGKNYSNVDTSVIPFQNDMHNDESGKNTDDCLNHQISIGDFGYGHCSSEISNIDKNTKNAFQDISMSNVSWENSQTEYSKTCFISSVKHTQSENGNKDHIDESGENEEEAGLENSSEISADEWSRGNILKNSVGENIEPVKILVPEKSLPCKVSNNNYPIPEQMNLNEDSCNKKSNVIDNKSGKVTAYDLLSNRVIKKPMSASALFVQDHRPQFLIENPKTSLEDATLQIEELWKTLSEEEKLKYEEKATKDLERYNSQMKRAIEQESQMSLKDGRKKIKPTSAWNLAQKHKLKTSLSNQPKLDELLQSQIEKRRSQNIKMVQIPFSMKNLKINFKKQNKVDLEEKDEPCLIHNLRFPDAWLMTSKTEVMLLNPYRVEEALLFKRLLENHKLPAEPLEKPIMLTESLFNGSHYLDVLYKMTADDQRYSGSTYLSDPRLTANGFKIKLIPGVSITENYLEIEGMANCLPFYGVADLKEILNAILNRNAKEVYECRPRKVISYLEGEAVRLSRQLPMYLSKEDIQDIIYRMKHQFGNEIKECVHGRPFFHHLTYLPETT
# Chain of UniProt P35236 (P35236 whole entry, looked up): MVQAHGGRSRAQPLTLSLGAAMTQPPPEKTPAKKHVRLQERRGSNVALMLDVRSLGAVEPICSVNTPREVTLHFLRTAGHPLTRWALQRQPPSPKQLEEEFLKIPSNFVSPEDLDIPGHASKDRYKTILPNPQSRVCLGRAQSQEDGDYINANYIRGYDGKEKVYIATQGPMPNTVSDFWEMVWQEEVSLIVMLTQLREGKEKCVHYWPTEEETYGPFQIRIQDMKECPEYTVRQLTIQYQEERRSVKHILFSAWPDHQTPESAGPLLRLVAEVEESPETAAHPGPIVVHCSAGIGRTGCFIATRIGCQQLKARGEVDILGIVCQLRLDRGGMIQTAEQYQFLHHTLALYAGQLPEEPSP
# Chain of UniProt P53609 (P53609 whole entry, looked up): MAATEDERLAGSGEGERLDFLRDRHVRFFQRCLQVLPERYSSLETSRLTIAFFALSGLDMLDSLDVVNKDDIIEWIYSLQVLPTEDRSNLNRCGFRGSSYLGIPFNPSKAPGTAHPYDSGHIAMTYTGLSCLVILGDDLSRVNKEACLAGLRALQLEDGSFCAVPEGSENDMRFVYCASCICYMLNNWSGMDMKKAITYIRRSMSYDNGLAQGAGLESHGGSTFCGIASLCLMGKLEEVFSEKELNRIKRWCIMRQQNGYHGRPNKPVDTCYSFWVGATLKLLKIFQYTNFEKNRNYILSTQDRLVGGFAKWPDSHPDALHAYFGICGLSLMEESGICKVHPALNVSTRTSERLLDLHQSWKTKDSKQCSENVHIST
# Chain of UniProt Q8TBX8 (Q8TBX8 whole entry, looked up): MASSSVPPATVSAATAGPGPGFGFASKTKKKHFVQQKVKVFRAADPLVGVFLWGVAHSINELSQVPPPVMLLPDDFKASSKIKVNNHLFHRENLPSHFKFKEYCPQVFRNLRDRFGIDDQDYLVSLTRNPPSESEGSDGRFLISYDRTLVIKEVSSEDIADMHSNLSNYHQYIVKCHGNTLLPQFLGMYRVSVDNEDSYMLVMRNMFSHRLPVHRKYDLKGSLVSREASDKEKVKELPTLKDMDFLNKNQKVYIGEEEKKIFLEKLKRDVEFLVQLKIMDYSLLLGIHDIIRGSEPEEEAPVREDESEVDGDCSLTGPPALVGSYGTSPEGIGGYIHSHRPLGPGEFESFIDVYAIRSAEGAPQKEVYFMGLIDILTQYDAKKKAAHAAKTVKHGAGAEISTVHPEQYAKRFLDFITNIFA
# Chain of UniProt Q15004 (Q15004 whole entry, looked up): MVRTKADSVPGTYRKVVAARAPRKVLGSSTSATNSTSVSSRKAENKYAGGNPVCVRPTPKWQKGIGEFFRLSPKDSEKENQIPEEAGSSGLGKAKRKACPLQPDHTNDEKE
Target,log2 fold change [1],log2 fold change [2],log2 fold change [3],log2 fold change [4],log2 fold change [5],log2 fold change [6],log2 fold change [7],log2 fold change [8],log2 fold change [9],log2 fold change [10]
PCLAF (UniProt Q15004),-0.005,0.041,0.017,0.014,0.056,0.005,-0.077,-0.097,0.001,–
PTPN7 isoform 3 (UniProt P35236),-0.082,-0.138,0.057,0.017,0.038,-0.051,0.122,0.021,-0.025,-0.023
PI4K2B (UniProt Q8TCG2),-0.263,0.12,-0.04,-0.081,-0.057,0.041,-0.005,-0.068,0.107,-0.011
PRPF6 (UniProt O94906),0.006,-0.096,0.01,0.025,-0.011,0.024,0.22 (active),0.008,-0.016,0.009
PHOSPHO2 (UniProt Q8TCD6),0.053,-0.042,-0.026,-0.008,-0.008,-0.02,0.356 (active),-0.013,0.016,-0.008
PIP4K2C (UniProt Q8TBX8),0.47 (active),0.022,0.125,0.092,-0.07,0.139,-0.085,0.013,0.083,0.104
POLA1 (UniProt P09884),-0.01,-0.031,0.037,0.016,-0.004,0.022,0.061,-0.013,0.008,0.014
PFKFB4 (UniProt Q16877),-0.03,-0.009,0.029,0.011,-0.027,0.02,-0.019,–,–,-0.016
PMS1 (UniProt P54277),-0.038,-0.046,-0.008,0,-0.039,0.046,0.022,-0.01,0.049,–
PRKAR2A (UniProt P13861),-0.028,-0.019,-0.176,-0.085,-0.017,0.037,0.142,0.002,0.024,-0.062
PIM1 isoform 2 (UniProt P11309),0.217,-0.204,0.052,0.035,-0.152,-0.007,0.038,-0.017,0.003,–
PCYT1B (UniProt Q9Y5K3),-0.007,-0.023,0.033,0.01,0.086,0.047,-0.025,0.033,0.033,-0.02
PRKCB isoform 2 (UniProt P05771),-0.004,0.054,-0.029,-0.019,0.03,0.057,-0.203,0.039,0.008,0.148
PTGES2 (UniProt Q9H7Z7),0.015,-0.169,0.122,-0.075,0.322,-0.127,0.098,-0.026,0.245,-0.248
PRMT8 (UniProt Q9NR22),-0.11,-0.019,0.001,-0.103,-0.005,-0.002,0.004,-0.01,0.034,0.016
PTPN23 (UniProt Q9H3S7),-0.004,-0.035,-0.03,-0.018,0.016,0.031,-0.018,0.012,0.005,-0.017
PPM1H (UniProt Q9ULR3),-0.046,0.071,0.006,-0.03,0.078,-0.008,-0.028,–,–,0.05
PHKA1 (UniProt P46020),0.047,-0.073,0.168,0.08,-0.029,0.004,0.065,-0.014,0.041,0.084
PRIM1 (UniProt P49642),0,-0.11,0.023,-0.012,0.033,0.052,0.041,-0.054,-0.008,-0.019
PRMT5 (UniProt O14744),0.318 (active),-0.009,0.008,-0.019,0.013,-0.015,-0.099,0,-0.023,0.011
PPP2R5B (UniProt Q15173),0.069,-0.012,-0.03,-0.091,-0.056,-0.017,0.288 (active),–,–,0.046
PI4KB (UniProt Q9UBF8),0.005,-0.032,0.228,0.094,0.056,0.081,-0.069,-0.001,0,-0.097
PRRC2A (UniProt P48634),-0.006,-0.014,-0.001,0.046,-0.012,0.048,-0.044,0.016,-0.008,0.005
PLXNB2 (UniProt O15031),0,0.015,0.009,0.002,0.027,0.004,-0.107,0.017,0.016,0.054
POLB (UniProt P06746),0.023,-0.199,-0.062,0.028,-0.033,0.045,0.086,0.015,0.038,0
PGGT1B (UniProt P53609),0.032,0.036,-0.068,0.022,-0.117,-0.039,0.454 (active),-0.011,-0.021,-0.032
POLR3E (UniProt Q9NVU0),0.011,-0.08,0.009,0.02,0.009,0.004,0.104,0.024,0.009,-0.003
PRKCSH isoform 2 (UniProt P14314),-0.124,0.002,-0.078,-0.011,-0.05,0.039,-0.013,-0.079,0.092,-0.042
